Results as given in ChEMBL document CHEMBL4513216, “Probing the Open Global Health Chemical Diversity Library for Multistage-Active Starting Points for Next-Generation Antimalarials” (ACS Infect Dis, 2020).
Hit rate of the full screen: of about 69,000 compounds, about 8,600 (12%) showed an effect of 50% or more. Shown is part of a subset that was picked to be rich in strong results.

System: Plasmodium berghei
Assay: Screen against P. berghei liver stage (PbLuc), transformed with Luciferase, at 10uM
Type: functional, HepG2
Conditions: tested at 10 uM

Structure (SMILES) | INHIBITION [%]
CN1CCCc2cc(-c3cncn3CCNC3CCS(=O)(=O)C3)ccc21 (centres undefined) | 32.3
CC(=O)N1CCC(Cc2cnc(-n3ccnc3)cn2)CC1 | 17.1
Cc1noc(C)c1C(=O)N1C[C@H]2CCC[C@@]2(COc2ccccn2)C1 | 34.7
Cc1nc(CN2CCC(N(C)Cc3noc(C(C)C)n3)C2)oc1C (centres undefined) | 11.4
COc1ccc(-c2nnsc2C(=O)N2CCSCC2)cc1 | 26.4
O=C(CCNC(=O)C1CCCC1)NCc1ccccc1Cn1ccnc1 | 7.27
CN(C)c1cc(C(=O)N2CCCN(c3cccnn3)CC2)ccn1 | 38.7
NC(=O)c1ccc(C2CCCN2C(=O)CCn2nnc3ccccc32)s1 (centres undefined) | 7.6
CC(=O)c1ccc(S(=O)(=O)NCC2CCN(c3cnccn3)CC2)cc1 | 35
O=C1CC2(CCN(Cc3ccc(C(F)(F)F)nc3)CC2)CN1 | 16.43
O=C1CC2(CCN(CC3CCOC3)CC2)c2ccccc2N1CC1CC1 (centres undefined) | 9.97
CC(C)c1n[nH]c(C2CN(C(=O)c3cnccn3)CCO2)n1 (centres undefined) | 48.4
COc1cc(CNC(c2ccccc2)c2nccn2C)cc(OC)c1 (centres undefined) | -76.15
COc1ccc(NC(=O)N2CCCCC2c2ncc[nH]2)cc1 (centres undefined) | 11.2
Cc1nccc(C2(C)CCCNC2)n1 (centres undefined) | 40.4
COc1cc2c(cc1CNCc1ccnc(-n3cccn3)c1)OC(C)C2 (centres undefined) | 67.8
c1cnnc(N2CCCC2CNCc2noc(C3CC3)n2)c1 (centres undefined) | -29.8
Cc1cccc(C2(NC(=O)CCN3C(=O)CCC3=O)CCCC2)c1 | 28.7
CCCN(CC1COc2ccccc2O1)C(=O)C1=NN(C)C(=O)CC1 (centres undefined) | 42.4
CC1CN(c2ncccc2C(=O)Nc2cccc3c2CCCC3)CCN1 (centres undefined) | -63.6
Cc1n[nH]c(C)c1NC(=O)CN1CCN(c2nccs2)C(C)C1 (centres undefined) | 14.4
CC(CN1CCC2(CC1)N=C(N(C)C)NC2=O)c1ccccc1 (centres undefined) | 0.825
Cc1ccsc1C(=O)N1CCCn2nnc(Cn3cccn3)c2C1 | 60.3
COCC1CC2(CCN(C(C)=O)CC2)CN1Cc1csc(C)n1 (centres undefined) | 79.6
c1ccc(-c2ccc3nc(C4CCN(CC5CC5)CC4)nn3c2)cc1 | 6.8
COc1cc2c(cc1CNCc1cccnc1-n1cccn1)OC(C)C2 (centres undefined) | 68.9

Structure (SMILES) | INHIBITION [%]
CC(c1nnc(-c2ccccc2)o1)N1CCC(Nc2ccccc2)CC1 (centres undefined) | 31.5
CS(=O)(=O)N1Cc2ccccc2CC2(CCN(Cc3ccccc3)C2)C1 (centres undefined) | 55.7
CC(C)c1nc(CN(C)C2CCN(CCn3cc(C#N)cn3)C2)no1 (centres undefined) | 29.2
Cc1cc(NC(=O)c2nn(C3CCS(=O)(=O)C3)c3c2CCCC3)no1 (centres undefined) | 26.7
Cc1noc(C)c1CN(C)Cn1nccc1-c1cccnc1 | 36.2
CCN(CC1COc2ccccc2O1)C(=O)C1=NN(C)C(=O)CC1 (centres undefined) | 50.8
Cn1c(=O)oc2cc(Nc3ncc(C#N)cc3Cl)ccc21 | 58.9
O=c1cnc2ccccc2n1CCCn1cccn1 | 44.5
Cc1ccc2[nH]c(C3CCN(C)CC3)nc2c1 | -17.9
COc1ncc(C2(O)CCN(Cc3cccs3)CC2)c(OC)n1 | 8.48
COc1ccc(CN2CC[C@H](O)[C@@H]2Cc2cnn(C)c2)cc1 | 47.4
CC(O)c1cn(CC2CCN(C(=O)c3cccc(N(C)C)c3)CC2)nn1 (centres undefined) | 55.7
Cc1ccsc1C(O)CNC(=O)Cc1ccc(F)cc1 (centres undefined) | 56
Cc1cccc(C(=O)N2CCC3(CC2)CC(c2cnn(C)c2)CO3)c1 (centres undefined) | 69.5
Cc1nnc2n1CCN(C(=O)c1ccnc(N(C)C)c1)C2 | 21.6
c1cnc(N2CCC(c3csc(Nc4cnccn4)n3)CC2)nc1 | 76.7
Cc1nc2cc(NC(=O)Cn3ncc(N4CCCC4)cc3=O)ccc2s1 | 41.2
CCn1cnnc1CNC(=O)NC(C)c1cccs1 (centres undefined) | 31
CCS(=O)(=O)c1ccccc1N1CCC(NC(=O)NC2CCCC2)CC1 | -28.9
NC(=O)CN(Cc1ccc(Br)cc1)C(=O)c1ccncc1 | -9.51
CCOC(=O)c1cnn(-c2cc(Oc3ccccc3C)ncn2)c1N | -35.9
CCn1cnnc1CNC(=O)N1CCOCC1 | -4.1
CCc1ccc(NC(=O)CCN2CC(n3nc(C)cc3C)C2)cc1 | 52.6
COc1ccccc1C1(C(=O)N2CCCC(c3cc(C)[nH]n3)C2)CC1 (centres undefined) | -14.6
O=C([C@H]1C[C@H]2OCC[C@H]2N(Cc2ccccc2F)C1)N1CCCCO1 | 59
Cc1ccc(N2CCCC(NCc3nnc4n3CCCC4)C2=O)cc1 (centres undefined) | -76.95

Structure (SMILES) | INHIBITION [%]
N[C@@H](Cc1ccccc1)c1nnc(S(=O)(=O)Cc2ccccc2)o1 | 53.8
CCCN1CCCn2c(nc(CNC(=O)c3cnoc3C)cc2=O)C1 | 9.63
c1cc(CN2CCc3nc(N4CCOCC4)nc(NC4CC4)c3C2)co1 | -15.3
CN(C)c1ncnc2c1CCN(Cc1nccs1)CC2 | -12.1
COc1c(CNCc2cccnc2N2CCCCC2)c(C)nn1C | -91.6
CNc1cc(C2CCCN2C(=O)CCc2cnn(C)c2C)ccn1 (centres undefined) | 14.6
CSc1ccc(C(C(=O)O)N2CCC(C(=O)N3CCCC3)CC2)cc1 (centres undefined) | 43.9
Cc1nc(CN2CCN(C(=O)c3scnc3C)CC2)cs1 | -17.1
CC(C)Cc1nnc(NC(=O)NC(CCO)c2cccs2)s1 (centres undefined) | 36
CCOCC(=O)NC1(c2nc(C)cs2)CCCC1 | 25.2
CCS(=O)(=O)N1CC[C@H]2OCC[C@@]2(c2nnc(C)o2)C1 | 34.6
Cc1ccc(S(=O)(=O)NC(=O)CCc2ccco2)cc1N(C)C | -18.9
CN1CC2(CCN(C(=O)c3ccc4nonc4c3)CC2)CC1=O | -6.01
CCNC(=O)N1CCC(=Cc2ccccc2)CC1 | 63.3
CN(C)CCOCc1cncc2c1CCN(C(=O)c1cscn1)C2 | 49.4
COc1ccc(C(=O)N2CC[C@](C)(O)[C@H](C)C2)cc1N1CCOCC1 | 54.4
Cc1cccnc1CNC(=O)CC1C(=O)NCCN1CC(C)(C)C (centres undefined) | 6.29
O=C(c1cccc(O)n1)N1CCC(O)(CN2CCC(F)(F)CC2)C1 (centres undefined) | -21.6
CNC(=O)CN(C)Cc1ccc(F)cc1Cl | -154
COCCn1ccc(NCc2scnc2C)n1 | 17.7
Cc1nc(C)c(C(=O)NCC(c2ccccc2Cl)N2CCOCC2)s1 (centres undefined) | 62.3
CCS(=O)(=O)NCC(=O)Nc1cc(CC(C)(C)C)n[nH]1 | -10.7
Cc1nc(CN(C)Cc2cnc(N3CCOCC3)s2)no1 | 32.1
Cc1ccc(C(=O)NCC(O)c2ccc(F)c(F)c2)c(=O)[nH]1 (centres undefined) | 26.6
COc1nc2ccn(CCc3cc(O)nc(C)n3)c(=O)c2cc1C#N | 58.3
CSC(C)C(=O)NS(=O)(=O)c1ccc(F)c(C(F)(F)F)c1 (centres undefined) | 25

Structure (SMILES) | INHIBITION [%]
CN(Cc1cccc(F)c1)C(=O)CN1CCOC(Cn2cncn2)C1 (centres undefined) | 37.9
CCS(=O)(=O)N1CCOC2(CCCN(Cc3ccccn3)C2)C1 (centres undefined) | -28.1
Cc1ccc(C(C)C(=O)N2CCCN(Cc3cscn3)CC2)cc1 (centres undefined) | 15.2
CCN1CCC2(CC1)CC(Nc1ncccn1)CO2 (centres undefined) | 45.7
O=C(C[C@@H]1COC[C@H]2CN(Cc3ccc(F)cc3)C[C@@H]12)N1CCCC1 | -21.1
CCOc1cc(C(=O)N2CCN(CC)CC2)cc2occc12 | 9.32
Cc1cc(NC(C)Cn2cccn2)n2nccc2n1 (centres undefined) | 33
Cc1oc(-c2ccsc2)nc1CNC(C)Cn1cccn1 (centres undefined) | 39.7
COc1ccccc1CN1CCC(Cc2cnc(CN(C)C)cn2)CC1 | 8.12
COc1ccc(N(C(=O)c2cnc(C)cn2)C(C)C)cc1F | 62.4
O=C(C1CCOCC1)N1C[C@@H]2OCCN(CCN3CCCC3)[C@@H]2C1 | 46.7
CCOC(=O)N1CCC(Oc2ccc(C(F)(F)F)cn2)CC1 | -16.4
Cc1c[nH]c(CN2CCOC(c3ccc(Cl)cc3)C2)c(C)c1=O (centres undefined) | 79.3
Cc1ccc(CN(CCN(C)C)C(=O)Nc2cc(C(N)=O)ccc2C)s1 | 19.2
CN(C)[C@@H]1CN(C(=O)c2cc3ccc(F)cc3[nH]2)C[C@H]1O | 18.15
CCCc1nc(CN2CCN(Cc3noc(CCC)n3)CC2)no1 | 17.7
Cc1cc(C2CCCN2CC(=O)N(CCC#N)c2ccccc2F)on1 (centres undefined) | 26.8
CCCC(=O)NCCc1cc(N2CCN(C(C)=O)CC2)nc(C2CC2)n1 | 46
CCN(CC1CCOCC1)C(=O)CCNC(=O)c1ccccc1F | 32.2
Cc1nc(C(C)C)sc1C(=O)NCCn1nc2ccccn2c1=O | -22.5
CS(=O)(=O)NC[C@H]1OC[C@H]2CN(Cc3ccsc3)CC[C@H]21 | -24.1
O=C(CC1CC1)N1CCN(Cc2cccnc2)c2ncccc2C1 | 0.618
Fc1ccc(CN2CCO[C@H]3[C@H](OCC4CC4)CC[C@@H]32)cc1 | -30.8
CCCc1noc(CCC(=O)Nc2cc(C(F)(F)F)c[nH]c2=O)n1 | 52.2
CS(=O)(=O)N1CCC2(CN(C(=O)c3cccnc3)C2)C1 | 33.5
CCN1CCN(C(=O)Cn2nc(C(F)(F)F)c(Br)c2C2CC2)CC1 | 30.8
